Source: PubChem BioAssay (National Center for Advancing Translational Sciences (NCATS))
This is a sample that favours compounds with a hit; in the whole collection about 12% have one here.
Sm TGR block = S. mansoni TGR enzyme inhibition. Q962Y6. purified TGR, DTNB reduction, TNB absorbance 405 nm. Potency, µM (doses to about 114 µM), for inactives: at the highest dose activity change, negative = inhibition, most hits filed as inhibitors. 360,000 tested, 3% active. AID 485364; note: % is set by controls: 0 for no effect and ±100 for the full control effect; nearly all actives have a fitted effect of over 60% in size
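First, TGR (20 nM dispensed) and NADPH were mixed with compound. Second, a 15 min room-temperature incubation followed. Third, further NADPH and then DTNB were added to start the reaction. Finally, TNB absorbance was monitored kinetically.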
Pf growth 48h = inhibits P. falciparum growth in the first generation, 48 h; P. falciparum luciferase growth in erythrocytes, 48 h; Potency, µM (highest dose often 28.7 µM), for the others: at the highest dose activity change, negative = inhibition, hits mostly inhibitors; 310,000 tested, 5.9% active; AID 504832; note: % is set by controls: 0 for no effect and ±100 for the full control effect
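Luciferase-expressing P. falciparum in infected erythrocytes (2% hematocrit, 0.1% parasitemia final) in RPMI 1640/0.5% Albumax were exposed to compound for 48 hours at 37 C, 5% CO2; growth read as luminescence.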
Pf growth 96h = P. falciparum growth inhibition at 96 hours. P. falciparum luciferase reporter growth, 96 h. Potency, µM (series often up to 28.7 µM), for the others: top-dose activity change, negative = inhibition, most hits filed as inhibitors. 320,000 tested, 6.9% active; note: % is set by controls: 0 for no effect and ±100 for the full control effect
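96 h incubation, 37 C, 5% CO2, of luciferase-reporter P. falciparum-infected RBCs (2% hematocrit, 0.05% parasitemia final) with test compounds; endpoint luminescence.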
SARS PLP yeast = inhibitors of SARS-CoV papain-like protease in yeast | Potency, µM (top dose mostly 32.9 µM), without a hit: at the highest dose activity, positive = growth rescue, usual class: activators | AID 485353 | 330,000 tested, 0.19% active | S. cerevisiae expressing SARS-CoV PLpro, growth rescue; calls by dose curve; note: 0% is about no effect; nearly all actives have a fitted effect of over 55% in size
An asterisk follows results filed as active; ? = inconclusive; nt = no result shown. Unless noted, calls come from the whole dose curve; as a rule, active = well fitted curve in the direction sought with a large enough effect; inconclusive = small, poorly fitted or top-dose-only effect, or another doubt; inactive = no such curve, though single readings can be large; an effect the other way counts as inactive or inconclusive. Potency is the fitted concentration of half-maximal effect.

SMILES | Sm TGR block | Pf growth 48h | Pf growth 96h | SARS PLP yeast
COc1cc(C(=O)NCc2ccc(S(N)(=O)=O)cc2)ccc1OCC(=O)N1CCOCC1 | -1% | -28% | -27% | 0%
C=CCn1c(SCc2ccccc2Cl)nnc1-c1sc2nc(C)cc(C)c2c1N | 10% | 12µM* | ? | 0%
CN(C)CCCN(C(=O)c1cc2ccccc2oc1=O)c1nc2ccc(F)cc2s1 | 5% | 21% | -14% | 19%
COc1ccc(NC(=O)COc2cccc3c2OC(C)(C)C3)c(OC)c1 | -3% | ? | 10µM* | -4%
CCc1ccc(OCCCCN(C)Cc2ccccc2)cc1 | -20% | -2% | 13µM* | -2%
O=C(CSc1nc2c(cnn2-c2cccc(Cl)c2)c(=O)[nH]1)NCCC1=CCCCC1 | 0% | -12% | 6% | 1%
CC(=O)Nc1ccc(/C=N/NC(=O)c2cc(-c3ccco3)nc3ccccc23)cc1 | 14µM* | 8% | 43% | -2%
O=C(N/N=C/c1ccc([N+](=O)[O-])o1)C(=O)Nc1ccc(C(=O)O)cc1 | ? | 2.3µM* | 2.3µM* | 1%
CCOc1ccc(S(=O)(=O)N2CCC(C(=O)NCc3ccco3)CC2)cc1C | -3% | ? | 1.9µM* | -4%
COc1ccc(F)c(CN(C)CC2CCCN(CCc3ccc(F)cc3)C2)c1 (stereo not drawn) | 3% | ? | ? | 1%
O=C(NCCc1ccccc1)C1CC(=O)N(C2CCCCC2)C1 (stereo not drawn) | -19% | 11% | 5.9µM* | 8%
CCOC(=O)CNc1ccc2c(c1)OCO2 | 50µM* | ? | 228% | -12%
Cc1cccc(OCc2ccc(C(=O)N3CCOCC3)o2)c1 | -7% | 21% | -2% | -6%
Cc1ccc(NC(=O)c2cccs2)cc1NC(=O)c1cccc(F)c1 | -15% | 9% | ? | 9%
Cc1cc(Br)c(NC(=O)c2c(-c3c(Cl)cccc3Cl)noc2C)c(Br)c1 | -3% | 10µM* | 5.9µM* | -2%
CCOc1ccc(CNC(=O)Cn2c(=O)c3cccn3c3ccc(F)cc32)cc1OC | -5% | nt | nt | nt
CC(C)n1c(=O)c(C=Nc2ccc(S(N)(=O)=O)cc2)c(O)n(Cc2ccco2)c1=O | -26% | 0% | -8% | -14%
O=C(/C=C/c1ccc(O)c([N+](=O)[O-])c1)c1ccc2ccccc2c1 | -9% | ? | ? | -1%
CN1CCN(CCCN2c3ccccc3Sc3ccc(Cl)cc32)CC1 | 1% | 9.3µM* | 9.3µM* | -30%
CCOc1ccc(-n2nc3cc(C)c(NC(=O)c4cc(OCC)c(OCC)c(OCC)c4)cc3n2)cc1 | 0% | nt | nt | nt
Nc1nnn(CC(=O)N/N=C/C=C/c2ccccc2)n1 | 1% | 5% | 21% | 2%
